# Results reported in the supplement of paper PMC6555819.
# Assays:
# Assay in all cases: PBM binding z-score (relative to random genomic background probes); higher = stronger binding; sequences stand for … in GC…GCGATTGACAGCGTAGAATGAAGG
# [1] = test system: RARb homodimer (NR concentration 270 nM)
# In short: (§1)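 On custom Agilent 4×180K arrays, double-stranded probes with 34-nt variable regions carried direct-repeat seeds, single-nucleotide variants, half-site ablations or random human genomic background. Ligand-free nuclear receptor dimers were applied for 1 h, and binding was read with antibodies against each partner (one per run). Binding z-scores come from regression-normalized fluorescence, with the random background probes as reference.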
# [2] = test system: RARg:RXRa (NR concentration 270 nM, RXRa partner concentration 90 nM)
# In short: as §1
# [3] = test system: RARg homodimer (NR concentration 270 nM)
# In short: as §1
# [4] = test system: RXRa DBDmut IVT, anti-RXR (DBD mutation: RXRa K156A/R161A, NR concentration 90 nM)
# In short: as §1
# [5] = test system: RXRa homodimer (NR concentration 180 nM)
# In short: as §1
# [6] = test system: THRa:RXRa (NR concentration 90 nM, RXRa partner concentration 90 nM)
# In short: as §1
# [7] = test system: THRa homodimer (NR concentration 90 nM)
# In short: as §1
# [8] = test system: VDR homodimer (NR concentration 270 nM)
# In short: as §1
Sequence,PBM binding z-score [1],PBM binding z-score [2],PBM binding z-score [3],PBM binding z-score [4],PBM binding z-score [5],PBM binding z-score [6],PBM binding z-score [7],PBM binding z-score [8]
CCGACTGGGGCATAAGGTTACAATAAGCCAGCCC,1.61,1.66,1.08,-0.313,1.18,1.95,0.977,-0.296
ATATGTAGGTTATCGGGTCATCCAGTTTGCGCAT,3.46,3.7,2.8,1.33,3.78,3.68,3.07,3.89
ACTATTAGTTGACTTAGGGCAAACGATACGACGC,0.722,0.773,1.08,0.703,0.56,1.24,0.149,-0.123
GGAACGAGGGCAAAGTTGATGGCATCTGTCGACG,1.32,2.05,1.74,2.62,1.97,1.55,-0.087,1.7
GCTGCTAGGTCAACTGATGGTCAGCTATAGCTCG,3.72,5.34,5.69,1.79,3.41,3.03,1.11,-0.0243
CCTAGCAGGCCAATCCGGGTCACTCAAGGCTTGA,2.35,1.67,1.42,0.0497,1.65,4.38,1.72,0.638
TCTTGTAGATCAATAGAGGCTAAGAAAGTGCGCT,-0.029,0.139,-0.0605,0.703,0.213,0.676,-0.939,-0.123
TCGAGTAGGTTAGTCGGGGAATTCAGCCAACATA,0.122,-0.408,-0.41,0.0963,-0.255,0.163,-0.3,-0.495
TCATATAGGTAAATGCTAGGTGAAGGTCCGATCT,0.576,0.474,0.349,1.34,0.65,1.43,0.583,0.324
TCATATAGGCAAATGCTAGGTGAAAGTCCGATCT,0.285,0.0737,0.0347,1.15,0.445,0.84,0.227,-0.285
ACTCGCAGGCCAAGTTTGGGTCACTCAAACAAAG,2.5,2.65,1.73,0.0285,0.756,2.72,1.1,0.548
ACCTCTAGGTAAAAGTTCAGTGAATCCCGAGGAT,2.22,1.17,1.56,0.969,1.22,0.914,-0.324,1.21
CCTTACGGGTCACTGACAGGTTCTAGCATTTGGA,3.15,4.85,4.15,1.95,4.61,2.45,0.145,1.03
CGAACTAGGTCAGAACAGGACAGTGACGGATGAT,2,2.38,3.42,0.578,1.31,3.31,0.199,0.168
CCTTACGGATCACTCCAGGTTATAGCATCGGAGT,0.563,0.297,0.583,0.552,0.224,3.06,0.842,0.677
TCATATAGGTAAAACAGGTGAAAGTCGGCATCTA,0.437,0.572,0.226,1.71,1.1,0.827,0.0853,-0.37
AATACAGGGTCATCGTAGGCCAAAGTACGCACAG,3.71,5.86,5.3,3.63,6.87,4.53,1.34,3.98
AGAATGAGGTTATTCGTAGATCAGGGAAGAAAGT,0.677,1.86,0.782,2.5,2.29,2.32,0.475,1.07
ATATGTAGGTTATATCCGGGTCATTCAGGCTATG,2.73,3.85,1.81,1.22,2.84,3.82,2.73,3.33
TAGCATAGGTCAGATCGGGCCAGTATACGCTATA,2.53,3.8,3.77,-0.503,2.97,4.24,-1.1,-0.438
ACTCAAAGTTCATCTAGGTAACGTAAGATATGCT,4.25,5.51,6.3,4.87,4.62,3.37,0.619,5.89
TAGCCTAGGTCGTGGGCCAGTATACCACGCGAAC,0.693,0.842,0.996,-0.872,0.851,0.795,-0.254,-0.53
ACTAGTTGGTCAGCTGAGGTCACACGCAATTCGG,4.17,4.1,4.4,1.4,4.02,5,5.12,3.63
TCTTGTAGACCAAGCAGGTTAAGAAAGCCTGAGT,0.377,0.0625,-0.186,0.787,0.346,0.395,-0.407,0.173
TCATATAGGTAAATGCCAGGTGAAAGTCCGATCT,0.815,0.611,0.433,1.64,0.912,2.02,1.33,0.435
CCTGCTAGGTGATGGTCAGCTAATCTACAGTATG,-0.121,-0.189,0.108,-0.024,-0.424,-0.498,-0.545,-0.612
CCTTACGGGTCACTCCAGGTTATGGCATCGGAGT,3.07,4.46,4.54,1.4,4.22,5.16,0.627,1.62
AGTCAAAGTTCATCTAGGTAAAGTAAGATATGCT,3.76,5.67,6.09,4.8,5.07,3.07,0.199,5.29
